Where “and” joins values, the source holds several entries; their conditions need not be identical. Equal values may be shown once. Records with an inconclusive call do not appear. A call without a number means that no potency is given here. Some compounds were tested as several samples or in several runs, with calls that do not always agree. Calls of active or inactive are those of the source. Unless noted, the call rests on the fitted dose curve; in most records, active means well fitted curve in the direction sought with a large enough effect in the repeat runs; inconclusive means weak or mixed curves; inactive means no such curve, though single readings can be large; an effect the other way counts as inactive or inconclusive.
Columns and labels:
[1] = qHTS assay to identify small molecule antagonists of the estrogen related receptor (ERR) signaling pathway from Tox21 library - cell viability counter screen (AID 1224834); further: nearly all actives have a fitted effect of over 30% in size; further: potency means the concentration at half of the fitted maximal effect
Summary of the method: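 Seeded ERR cells were rested 6 h at 37 C/5% CO2 before compounds, positive and negative controls or DMSO were added. Incubation continued for 17.5 h, and viability was then quantified by CellTiter-Fluor fluorescence.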

[2] = qHTS assay to identify small molecule agonists of the constitutive androstane receptor (CAR) signaling pathway - cell viability counter screen (AID 1224836); further: nearly all actives have a fitted effect of over 45% in size; further: potency means the concentration at half of the fitted maximal effect
Summary of the method: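 HepG2 cells stably carrying hCAR and a CYP2B6-2.2kb reporter were plated 4 h, then given compounds at 15 concentrations plus PK11195 (final 0.75 uM). After 23 h at 37 C, viability was read by CellTiter-Fluor fluorescence.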

[3] = qHTS assay to identify small molecule antagonists of the constitutive androstane receptor (CAR) signaling pathway - cell viability counter screen (AID 1224837); further: nearly all actives have a fitted effect of over 45% in size; further: potency means the concentration at half of the fitted maximal effect
Summary of the method: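 To flag cytotoxic false antagonists, HepG2 hCAR/CYP2B6-2.2kb cells were treated 23 hr with 15-concentration compound series and 50 nM CITCO at 37 C/5% CO2; CellTiter-Fluor fluorescence was the measured end point.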

[4] = biological target: Nuclear receptor subfamily 1 group I member 3 (Homo sapiens) (UniProt Q14994); assay: qHTS assay to identify small molecule antagonists of the constitutive androstane receptor (CAR) signaling pathway (AID 1224838); further: nearly all actives have a fitted effect of over 40% in size; further: potency means the concentration at half of the fitted maximal effect
Chain of Nuclear receptor subfamily 1 group I member 3 (Homo sapiens) (Q14994 whole entry, looked up): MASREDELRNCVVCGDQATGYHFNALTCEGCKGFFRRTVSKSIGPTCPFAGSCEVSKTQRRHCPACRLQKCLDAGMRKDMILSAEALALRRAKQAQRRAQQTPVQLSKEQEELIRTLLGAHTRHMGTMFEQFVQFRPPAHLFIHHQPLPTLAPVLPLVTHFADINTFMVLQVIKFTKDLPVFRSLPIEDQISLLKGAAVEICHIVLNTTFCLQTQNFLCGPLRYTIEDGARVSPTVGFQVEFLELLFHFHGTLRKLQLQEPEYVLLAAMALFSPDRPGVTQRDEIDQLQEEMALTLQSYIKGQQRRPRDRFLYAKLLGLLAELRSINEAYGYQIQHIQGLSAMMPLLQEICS
Summary of the method: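 Human hepatoma HepG2 cells expressing hCAR and a CYP2B6 promoter (2.2 kb) luciferase construct; compound titration (15 points) with 50 nM CITCO final, 24 h at 37 C/5% CO2; luminescence via ONE-Glo after 30 min at room temperature.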

[5] = biological target: Nuclear receptor subfamily 1 group I member 3 (Homo sapiens) (UniProt Q14994); assay: qHTS assay to identify small molecule agonists of the constitutive androstane receptor (CAR) signaling pathway (AID 1224839); further: nearly all actives have a fitted effect of over 15% in size; further: potency means the concentration at half of the fitted maximal effect;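 on activation: HepG2 cells stably carrying human CAR and a CYP2B6 luciferase reporter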
Summary of the method: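 HepG2 cells stably expressing hCAR and a CYP2B6-2.2kb luciferase reporter were treated with compounds at 15 concentrations plus 0.75 uM PK11195 (final) for 24 h at 37 C; luminescence was read after ONE-Glo addition.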

[6] = qHTS assay to identify small molecule antagonists of the estrogen related receptor signaling pathway with the pleiotropic PPARgamma coactivator (PGC) from Tox21 10K library - cell viability counter screen (AID 1224840; active means well fitted cell-killing curve with a large enough effect in the repeat runs, not every such curve was filed as active; further: nearly all actives have a fitted effect of over 40% in size; further: potency means the concentration at half of the fitted maximal effect)
Summary of the method: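 Seeded PGC/ERR cells (2,000/well, 6 h, 37 C/5% CO2) get compound by pin tool; 17.5 h incubation at 37 C; CellTiter-Fluor added, 30 min, fluorescence measured.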

[7] = qHTS assay to identify small molecule agonists of the estrogen related receptor signaling pathway with the pleiotropic PPARgamma coactivator (PGC) from Tox21 10K library (AID 1224842); further: nearly all actives have a fitted effect of over 15% in size
Summary of the method: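 PGC/ERR reporter cells (NTP line) were seeded 2,000 per well, rested 6 h at 37 C/5% CO2, then pin-dosed with compounds in DMSO for 18 h at 37 C; luciferase read by One-Glo luminescence after 30 min at room temperature.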

[8] = qHTS assay to identify small molecule agonists of the hypoxia (HIF-1) signaling pathway - cell viability counter screen (AID 1224844; calls by dose curve; further: nearly all actives have a fitted effect of over 50% in size; further: potency means the concentration at half of the fitted maximal effect)
Summary of the method: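 HRE-bla ME-180; 0.5% dFBS; cpd 17 h, 37C, 5% CO2; CellTiter-Glo lum., 30 min RT, post-FRET read, same wells.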

[9] = qHTS assay to identify small molecule agonists of H2AX - cell viability counter screen (AID 1224847; calls by dose curve; further: nearly all actives have a fitted effect of over 30% in size; further: potency means the concentration at half of the fitted maximal effect)
Summary of the method: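 Wild-type CHO-K1 cells (10% FBS medium) were plated overnight at 37C, exposed to compounds at 15 concentrations for 3 hr at 37C (0.76% DMSO final), and viability was read as CellTiter-Glo luminescence after 30 min at room temperature.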

[10] = qHTS assay to identify small molecule antagonists of the estrogen related receptor (ERR) signaling pathway from Tox21 library (AID 1224848); further: nearly all actives have a fitted effect of over 50% in size; further: potency means the concentration at half of the fitted maximal effect
Summary of the method: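 Tox21 10K compounds in DMSO tested for ERR pathway antagonism in NTP's ERR cell line; 18 h, 37 C exposure; ONE-Glo luminescence.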

[11] = qHTS assay to identify small molecule agonists of the estrogen related receptor (ERR) signaling pathway from Tox21 library (AID 1224849; calls by dose curve; further: nearly all actives have a fitted effect of over 15% in size); details: ERR reporter cell line, ONE-Glo luciferase, 18 h; at 92.4 µM (top of the series) unless noted
Summary of the method: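 Tox21 compounds tested for ERR agonism in an NTP reporter cell line: 18 h treatment at 37 C, then ONE-Glo luminescence.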

[12] = qHTS RealTime-Glo MT Cell Viability Assay in HepG2 cells - 24 hour (AID 1224867); further: nearly all actives have a fitted effect of over 50% in size; further: potency means the concentration at half of the fitted maximal effect
Summary of the method: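 Luminescence read-out: viable HepG2 cells reduce a prosubstrate to a NanoLuc substrate, giving a signal proportional to live cell number. Reads taken at 0, 8, 16, 24, 32 and 40 h of compound exposure at 37 C.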

[13] = A CellTox Green Cytotoxicity Assay to monitor cytotoxicity in HEK293 cells - 0 hour (AID 1224869); further: nearly all actives have a fitted effect of over 50% in size
Summary of the method: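 Tox21 screen in HEK293: membrane-impermeant cyanine dye fluoresces on binding dead-cell DNA; compound pinned 5 h post-seeding, plates held at 37 C, signal read repeatedly through 40 h.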

[14] = qHTS RealTime-Glo MT Cell Viability Assay in HepG2 cells - 40 hour (AID 1224870); further: nearly all actives have a fitted effect of over 50% in size; further: potency means the concentration at half of the fitted maximal effect
Summary of the method: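 HepG2 cells mixed with RealTime-Glo MT reagents (NanoLuc plus cell-permeant prosubstrate) were seeded at 600 cells/well, incubated 5 h at 37 C/5% CO2, then pinned with compounds in DMSO; nonlytic luminescence tracked viability during 40 h treatment.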

[15] = biological target: Luciferin 4-monooxygenase (Photinus pyralis) (UniProt P08659); assay: qHTS assay to identify small molecule inhibitors of firefly luciferase (AID 1224835); further: nearly all actives have a fitted effect of over 25% in size; further: potency means the concentration at half of the fitted maximal effect
Chain of Luciferin 4-monooxygenase (Photinus pyralis) (P08659 whole entry, looked up): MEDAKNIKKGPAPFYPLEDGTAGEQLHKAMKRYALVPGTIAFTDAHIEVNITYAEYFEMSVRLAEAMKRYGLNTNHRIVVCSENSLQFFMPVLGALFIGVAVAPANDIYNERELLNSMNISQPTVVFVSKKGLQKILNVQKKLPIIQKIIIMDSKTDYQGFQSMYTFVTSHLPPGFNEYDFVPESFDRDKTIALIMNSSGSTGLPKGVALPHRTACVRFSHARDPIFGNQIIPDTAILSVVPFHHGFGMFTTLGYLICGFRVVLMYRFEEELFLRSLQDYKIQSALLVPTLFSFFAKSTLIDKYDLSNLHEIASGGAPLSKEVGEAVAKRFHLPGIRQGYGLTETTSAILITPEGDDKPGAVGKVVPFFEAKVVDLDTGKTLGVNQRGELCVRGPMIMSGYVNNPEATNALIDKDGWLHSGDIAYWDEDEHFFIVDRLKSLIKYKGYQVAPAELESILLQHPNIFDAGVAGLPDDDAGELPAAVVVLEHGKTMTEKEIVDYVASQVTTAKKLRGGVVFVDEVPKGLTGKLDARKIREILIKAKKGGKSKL
Summary of the method: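 Quantitative HTS format; KM concentrations of both substrates. Purified P. pyralis FLuc activity quantified from luminescence images.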

[16] = biological target: Thyrotropin receptor (Homo sapiens) (UniProt P16473); assay: qHTS assay to identify small molecule agonists of the thyroid stimulating hormone receptor (TSHR) signaling pathway (AID 1224843; calls by dose curve; further: nearly all actives have a fitted effect of over 45% in size)
Chain of Thyrotropin receptor (Homo sapiens) (P16473 whole entry, looked up): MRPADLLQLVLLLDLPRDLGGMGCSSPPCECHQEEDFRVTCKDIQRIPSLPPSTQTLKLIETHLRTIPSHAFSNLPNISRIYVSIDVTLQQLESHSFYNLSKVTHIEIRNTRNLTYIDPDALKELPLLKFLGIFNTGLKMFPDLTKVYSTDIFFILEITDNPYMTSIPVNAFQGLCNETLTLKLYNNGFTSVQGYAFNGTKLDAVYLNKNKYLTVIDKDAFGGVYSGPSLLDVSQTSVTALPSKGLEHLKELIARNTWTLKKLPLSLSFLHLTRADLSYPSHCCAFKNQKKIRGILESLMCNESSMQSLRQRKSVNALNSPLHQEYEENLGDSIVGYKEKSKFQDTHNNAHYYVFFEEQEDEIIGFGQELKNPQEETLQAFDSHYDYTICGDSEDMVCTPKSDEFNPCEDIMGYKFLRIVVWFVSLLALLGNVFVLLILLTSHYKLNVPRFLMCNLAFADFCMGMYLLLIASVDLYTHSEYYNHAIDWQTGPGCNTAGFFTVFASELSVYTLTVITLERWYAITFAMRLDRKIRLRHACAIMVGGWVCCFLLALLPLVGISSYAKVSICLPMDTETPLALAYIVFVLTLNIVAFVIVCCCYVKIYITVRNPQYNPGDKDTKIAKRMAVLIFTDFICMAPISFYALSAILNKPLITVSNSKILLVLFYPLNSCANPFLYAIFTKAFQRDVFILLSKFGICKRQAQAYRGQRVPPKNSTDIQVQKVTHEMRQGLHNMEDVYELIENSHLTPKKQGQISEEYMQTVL
Summary of the method: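 Using 15 concentrations per compound in triplicate, cAMP production was monitored in TSHR-HEK293 cells after 30 min compound incubation at RT; HTRF reagents followed, with fluorescence intensity recorded after 1 h.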

[17] = qHTS assay to identify small molecule agonists of H2AX (AID 1224845; active means well fitted activation curve with a large enough effect in the signal ratio in the repeat runs, not every such curve was filed as active; the % refers to the signal ratio)
Summary of the method: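 Wild-type CHO-K1 cells plated overnight, then exposed 3 hr at 37C to compounds at 15 concentrations (0.76% DMSO). Lysed, then HTRF anti-pH2AX(S139)-cryptate/anti-H2AX-d2 detection after 24 hr at room temperature; emissions 665 and 620 nm.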

[18] = qHTS assay to identify small molecule agonists of the hypoxia (HIF-1) signaling pathway (AID 1224846; active means well fitted activation curve with a large enough effect in the signal ratio in the repeat runs, not every such curve was filed as active; the % refers to the signal ratio)
Summary of the method: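 Reporter induction in HRE-bla ME-180 cells is taken as agonism: cells sit 5 hrs after plating, receive compounds or DMSO only, incubate 17 hrs at 37C under 5% CO2, and are loaded with CCF4-AM for beta-lactamase FRET measurement.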

[19] = qHTS RealTime-Glo MT Cell Viability Assay in HEK293 cells - 32 hour (AID 1224868); further: nearly all actives have a fitted effect of over 50% in size; further: potency means the concentration at half of the fitted maximal effect
Summary of the method: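 Nonlytic real-time viability readout: viable cells convert prosubstrate to NanoLuc substrate, giving luminescence proportional to live cell number. HEK293, 600 cells/well, compound added after 5 h, continuous culture at 37 C.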

[20] = qHTS assay to identify small molecule antagonists of the estrogen related receptor signaling pathway with the pleiotropic PPARgamma coactivator (PGC) from Tox21 10K library (AID 1224841; call rule not given here; further: potency means the concentration at half of the fitted maximal effect)
Summary of the method: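 Test chemicals dissolved in DMSO were applied to pre-incubated (6 h) PGC/ERR cells at 2,000 cells/well for an 18 h, 37 C treatment; reporter luminescence was then read using One-Glo.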

| Compound | Potency [1] | Potency [2] | Potency [3] | Potency [4] | Potency [5] | Potency [6] | Potency [7] | Potency [8] | Potency [9] | Potency [10] | activity change, positive = activation [11] | Potency [12] | Potency [13] | Potency [14] | Potency [15] | Potency [16] | Potency [17] | Potency [18] | Potency [19] | Potency [20] |
| --- | --- | --- | --- | --- | --- | --- | --- | --- | --- | --- | --- | --- | --- | --- | --- | --- | --- | --- | --- | --- |
| N#Cc1sc2c(=O)c3ccccc3c(=O)c=2sc1C#N | 48.6 µM (active) | 8.63 µM (active) | 6.11 µM (active) | 8.63 µM (active) | 2.17 µM (active) | 48.6 µM (active) | inactive | 4.9 µM (active) | 101 µM (active) | 61.1 µM (active) | -74.5% (inactive) | 11 µM (active) | inactive | 11 µM (active) | – | – | – | – | – | – |
| C[C@]12CC[C@H]3[C@@H](CCC4=CC(=O)CC[C@@H]43)[C@@H]1CC[C@@H]2OC(=O)CCc1ccco1 | inactive | – | – | inactive | inactive | inactive | – | inactive | – | – | – | – | inactive | inactive | inactive | inactive | inactive | inactive | inactive | – |
| CC(=O)C(Cl)C(=O)N(C)C (configuration not stated) | inactive | inactive | inactive | – | inactive | inactive | – | 43.6 µM (active) | inactive | – | – | inactive | inactive | inactive | – | inactive | – | inactive | inactive | – |
| O=[N+]([O-])C(Br)Br | inactive | – | – | inactive | inactive | inactive | inactive | 43.7 µM (active) | inactive | inactive | 5.44% (inactive) | inactive | inactive | – | 28.3 µM (active) | inactive | inactive | – | 55 µM (active) | inactive |
| CCC(OC(C)=O)C(CC(C)NC)(c1ccccc1)c1ccccc1 (configuration not stated) | 69.2 µM (active) | 69.2 µM (active) | 69.2 µM (active) | 69.2 µM (active) | inactive | 69.2 µM (active) | inactive | – | 128 µM (active) | 69.2 µM (active) | -58.4% (inactive) | 62.2 µM (active) | inactive | 62.2 µM (active) | – | – | inactive | inactive | 55.4 µM (active) | inactive |
| ClSC(Cl)(Cl)Cl | inactive | inactive | inactive | inactive | inactive | inactive | inactive | inactive | inactive | inactive | 1.32% (inactive) | inactive | inactive | inactive | – | – | inactive | inactive | inactive | inactive |
| CN1CCc2cc(Cl)c(O)cc2[C@H]2c3ccccc3CC[C@@H]21 | inactive | – | – | inactive | inactive | inactive | inactive | – | inactive | inactive | 0.522% [at 42.5 µM] (inactive) | – | inactive | inactive | inactive | inactive | inactive | inactive | – | inactive |
| O=S(=O)(O)F | inactive | inactive | inactive | inactive | inactive | inactive | – | inactive | inactive | – | – | inactive | inactive | inactive | – | inactive | inactive | inactive | – | – |
| O=C(O)[C@H](O)[C@@H](O)C(=O)O | inactive | – | – | – | – | inactive | – | inactive | inactive | – | – | inactive | inactive | – | inactive | – | inactive | – | – | – |
| CSSC | inactive | – | – | 22 µM (active) | inactive | inactive | inactive | inactive | inactive | inactive | -6.7% (inactive) | inactive | inactive | inactive | inactive | inactive | inactive | inactive | – | inactive |
| C=Cc1cccc(CCl)c1 | inactive | – | – | inactive | inactive | inactive | – | inactive | inactive | – | – | inactive | inactive | inactive | inactive | – | inactive | – | inactive | – |
| CCCCCCCCCCCCCCn1cc[n+](C)c1 | 27.4 µM (active) and 30.3 µM (active) | – | – | – | – | 27.4 µM (active) and 30.3 µM (active) | inactive | 24.6 µM (active) and 43.2 µM (active) and inactive | 12.7 µM (active) and 22.3 µM (active) | 1.73 µM (active) and 1.35 µM (active) | -74.5% (inactive) and -73.1% (inactive) and -26.1% (inactive) | 24.6 µM (active) and 48.5 µM (active) and inactive | inactive | 21.9 µM (active) and 34.3 µM (active) and inactive | inactive | – | inactive | – | 8.72 µM (active) and 4.32 µM (active) | 24.4 µM (active) and 24.1 µM (active) and inactive |
| COc1cnc(OC)n2nc(NS(=O)(=O)c3c(OCC(F)F)cccc3C(F)(F)F)nc12 | inactive | inactive | inactive | inactive | inactive | inactive | inactive | inactive | inactive | inactive | 0.129% (inactive) | inactive | inactive | inactive | – | – | inactive | inactive | inactive | inactive |
| C=CCOC(=O)c1ccccc1N | inactive | inactive | inactive | inactive | – | inactive | inactive | inactive | – | – | -28.9% (inactive) | inactive | inactive | inactive | – | – | inactive | inactive | – | inactive |
